GPR151 activ: activates the human receptor GPR151 | activation, % at 11.2 µM | hit rate 1% among 650,000 | Q8TDV0 | PathHunter beta-arrestin GPR151 cells, luminescence; in the data active means activation above about 4.9%;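 further: 0% = median of compound wells and 100% = cells with positive control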
Target sequence (Q8TDV0 whole entry, looked up): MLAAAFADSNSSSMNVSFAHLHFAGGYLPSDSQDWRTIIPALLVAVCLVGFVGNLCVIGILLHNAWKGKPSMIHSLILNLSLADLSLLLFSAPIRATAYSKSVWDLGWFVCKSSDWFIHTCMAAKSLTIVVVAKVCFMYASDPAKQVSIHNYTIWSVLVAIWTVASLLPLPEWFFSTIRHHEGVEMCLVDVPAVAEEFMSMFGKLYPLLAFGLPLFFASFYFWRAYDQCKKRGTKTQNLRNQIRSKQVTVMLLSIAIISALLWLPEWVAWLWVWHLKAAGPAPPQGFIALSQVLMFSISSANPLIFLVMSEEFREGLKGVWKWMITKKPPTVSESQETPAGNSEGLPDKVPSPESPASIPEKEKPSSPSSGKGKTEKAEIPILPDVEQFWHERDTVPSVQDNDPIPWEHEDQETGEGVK
FBW7 act: human FBW7 E3 ligase activation, primary screen; AlphaScreen FBW7–phospho-cyclin E peptide binding, activator screen; hit rate 0.13% among 650,000; Q969H0; AID 1259310; normalized activity (activation), % at 26.1 µM; in the data active means normalized activity above about 1.9%;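 further: purified mutant Fbw7 with reduced substrate affinity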
TEAD-YAP block: TEAD-YAP interaction inhibition; hit rate 1.4% among 640,000; inhibition, % at 9.12 µM; AID 1259422; HEK-TIYL cells, TEAD-Gal4/YAP UAS-luciferase luminescence; in the data active means inhibition above about 32%;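 further: 0% = median of test compound wells and 100% = reference inhibitor wells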
MITF primary: inhibitors of human MITF; inhibition, % at 2.6 µM; AlphaScreen MITF homodimerization, bead proximity signal; hit rate 0.91% among 650,000; O75030; in the data active means inhibition above about 50%;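 further: 0% = vehicle wells with protein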
The depositor's hits bear a star; . = no result given. The list is not random: actives were taken first. Their share in the collection is about 3.5%.

SMILES | GPR151 activ | FBW7 act | TEAD-YAP block | MITF primary
Cc1sc(NC(=S)NC(=O)CCc2ccccc2)c(C(N)=O)c1C | 0 | 0 | 50* | -4
CCN(C(C)=O)c1nnc(-c2ccc(C)cc2)s1 | -4 | 0 | 47* | -1
O=C(/C=C/c1ccco1)Nc1ccc(S(=O)(=O)N2CCCCCC2)cc1 | -1 | 0 | 2 | -6
CCOc1cc(/C=C(\C#N)C(=O)NC2CCCCC2C)ccc1OCC(=O)O (stereo unspecified) | 0 | 0 | 6 | -10
CCOC(=O)c1ccc(NC(=O)C2CCC(=O)N2S(=O)(=O)c2ccc(C)cc2)cc1 (stereo unspecified) | -1 | 0 | 8 | 6
O=S(=O)(c1ccc(C2Nc3ccc(F)cc3C3C=CCC32)cc1)N1CCOCC1 (stereo unspecified) | 1 | 0 | -4 | 4
CCN(CC)c1ncnc2c1cnn2-c1ccc(Cl)cc1 | 0 | 0 | 70* | -6
O=C(NC(Cc1ccccc1)C(=O)N1CCCCC1)c1cccs1 (stereo unspecified) | -1 | 0 | 9 | -17
Cc1c(C(=O)Nc2ccc(Oc3ccccc3)cc2)sc2ncnc(N3CCC(C)CC3)c12 | 2 | 0 | 2 | 12
Cc1ccc(NC(=O)CCN2CCC(C)CC2)cc1 | -1 | 2.3* | 10 | 12
CCc1ccc(NC(=S)N(Cc2ccccc2)Cc2cccs2)cc1 | -1 | 0 | 54* | -6
O=C(Nc1onc2c1CCCC2)c1ccc2c(c1)OCCO2 | -9 | 0 | 91* | -6
COc1cc([N+](=O)[O-])cc(/C=N/NC(=O)c2ccccc2Br)c1O | -1 | 0 | 5 | 73*
O=C1[C@H]2CCn3c(=O)n(-c4ccccc4)c(=O)n3[C@H]2[C@H](O)[C@@H]2O[C@H]12 | -2 | 0 | . | -3
CCN(CC)c1ccc(/C=N\NC(=O)Cn2nnc3ccccc32)c(O)c1 | -1 | 0 | 12 | 22
CC(C)[C@@H](CO)Nc1ccc2ncc(-c3ccc4ccccc4c3)n2n1 | -1 | 0 | 14 | -22
CCCC(=O)NC(c1ccc(OC)cc1)c1ccc2cccnc2c1O (stereo unspecified) | 1 | -2 | 72* | 50
Cc1cc(C=O)c(C)n1-c1ccc(C(=O)O)c(Cl)c1 | 0 | 0 | 10 | 70*
Cc1ccnc(NC(NC(=O)c2ccco2)(C(F)(F)F)C(F)(F)F)c1 | 1 | 0 | 7 | 9
N#Cc1c(Cl)nc(Nc2cccc(F)c2)c(Cl)c1Cl | -1 | 0 | 21 | 1
COc1cccc(C2C=C(c3ccc(C)cc3)Nc3nnnn32)c1 (stereo unspecified) | 0 | 0 | 32* | 4
Cc1sc(NC(=O)CN(C(=O)c2ccccc2)C2CCCC2)c(C(N)=O)c1C | -1 | 0 | 41* | 11
CC(=O)Nc1ccc(Oc2cc(NC(=O)c3nn4c(C(F)(F)F)cc(-c5cccs5)nc4c3Cl)cc([N+](=O)[O-])c2)cc1 | -1 | 0 | -5 | -1
COc1ccc(NC(=O)c2ccc(S(=O)(=O)N3CCc4ccccc43)cc2)c2ccccc12 | 2 | 0 | 60* | -2
Cc1ccc(-c2cc(C(=O)N3CCN(c4ccccc4)CC3)c3ccccc3n2)s1 | 0 | 0 | 49* | -5
SMILES | GPR151 activ | FBW7 act | TEAD-YAP block | MITF primary
COc1cc(CC(=O)N2CCC3(CC2)OCc2ccccc2O3)cc(OC)c1OC | 1 | 0 | 38* | 6
N#CC(C#N)=NNc1ccc(O)c(C(=O)O)c1 | 0 | 0 | 3 | 79*
CC1=C(C#N)c2nc(N)c(C#N)c(C)c2/C1=C\c1cccc(O)c1 | -1 | 0 | 2 | 3
Cc1cccn2c(CN3CCOCC3)c(C(=O)N3CCCCC3)nc12 | 0 | 0 | -13 | 8
CN(C)CCCN(C(=O)/C=C\c1ccc([N+](=O)[O-])cc1)c1nc2c(F)cccc2s1 | -1 | 0 | 76* | -20
N#C/C(C(=O)N1CCOCC1)=c1/s/c(=C\c2cccs2)c(=O)n1-c1ccccc1 | 2 | 0 | 4 | 17
COC(=O)C1=C(C(=O)OC)SC(=C2C(=S)C(C)(C)N(C)c3ccc(C)cc32)S1 | 0 | 0 | 6 | 52*
c1ccc(Nc2nc(NCc3nc4ccccc4[nH]3)c3ncn(-c4ccccc4)c3n2)cc1 | 1 | 0 | 34* | 15
Cc1sc(NC(=O)c2ccc(Cl)s2)c(C(N)=O)c1-c1ccc(F)cc1 | 1 | 0 | 36* | 8
O=C(Nc1ccccc1C(=O)NCc1ccccc1)c1ccc(CN2CCOCC2)cc1 | -1 | 0 | 52* | -7
COc1ccccc1NS(=O)(=O)c1cccc(S(=O)(=O)Nc2ccccc2OC)c1 | -1 | 0 | 9 | 7
COc1ccc(CCNc2ncnc3c2nc(-c2ccc(N4CCOCC4)nc2)n3C(C)C)cc1 | 1 | 0 | 59* | -2
O=C1CSC(c2cc3c(cc2Br)OCO3)N1c1ccc(Cl)cc1 (stereo unspecified) | -1 | 1 | -10 | 0
CCCNC1=C(N(C(C)=O)c2cccc(F)c2)C(=O)c2ccccc2C1=O | -5 | 0 | 93* | 7
O=C(C1CC1)N1CCc2cc(Br)cc(S(=O)(=O)Nc3ccccc3F)c21 | -1 | 0 | 45* | -7
CN1C(=O)c2ccccc2C(C(=O)N2CCC(c3ccccc3)C2)C1c1cccs1 (stereo unspecified) | 2 | 0 | -2 | -9
COc1ccc(C(=O)[C@@H]2[C@@H](c3cccs3)C(C#N)(C#N)[C@H]3C=Cc4ccccc4N23)cc1 | 1 | 0 | 55* | 9
COc1ccc(C)cc1NC(=O)NCCNc1cc(-n2nc(C)cc2C)ncn1 | 0 | 0 | 51* | 0
O=C(Nc1ccc(F)cc1)c1ccc(F)c([N+](=O)[O-])c1 | -2 | 0 | 59* | 4
CCCC(=O)NC(c1ccc(F)cc1)c1ccc2cccnc2c1O (stereo unspecified) | -1 | -1 | 86* | 31
CCOc1ccccc1-n1c(=S)sc2c(=O)n(-c3ccc(C)cc3)c(SCC(=O)NCc3ccco3)nc21 | 0 | 0 | 2 | -12
COc1cc(Nc2nc(NCc3nc4ccccc4[nH]3)c3ncn(-c4ccsc4)c3n2)cc(OC)c1OC | -1 | 0 | 18 | 3
COc1ccc(NC(=O)Nc2cc(C)ccn2)cc1 | -3 | 0 | 41* | 6
N#Cc1ccc(OCC(=O)N2C(=O)c3ccccc3S2(=O)=O)cc1 | 0 | 0 | 9 | 1
CCN(CC)CCCNC(=O)c1[nH]c(C)c(C(C)=O)c1C | 0 | 0 | 0 | 3
CS(=O)(=O)Nc1ccc(-c2cnc3cccc(Nc4cc(-c5ccccc5)ccn4)c3c2)cc1 | -1 | 2.4* | 12 | 21
COc1ccccc1C(=O)COC(=O)C(C)(C)CCl | 1 | 1 | 0 | 11
CC(C)(C)OC(=O)N/N=C\c1cccs1 | -1 | 5.6* | -27 | 4
COc1ccc2c(c1)-c1c(ssc1=S)C(C)(C)N2C(=O)c1sc2ccccc2c1Cl | -1 | 0 | 1 | 31

Source: PubChem (The Scripps Research Institute Molecular Screening Center)
